Data taken from PubChem BioAssay (NCI).
The panel holds about 83,000 compounds, 20% with a hit somewhere; the sample as a whole holds those more often.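 Compound tested at a single concentration for 48 hours in 96-well plates; a percent growth value below 10 was scored as active.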 Values without a mark were called inactive. Calls of active or inactive are those of the source.

Tests used:
Assay in all cases: NCI-60 one-dose screen, 48 h (100 = growth as untreated, 0 = no growth, -100 = all killed)
Conditions in all cases: 10 µM unless noted
NCI-H23 lung = tested on: NCI-H23 lung
NCI-H226 lung = tested on: NCI-H226 lung
NCI-H322M lung = tested on: NCI-H322M lung
HOP-62 NSCLC = tested on: HOP-62 NSCLC
NCI-H460 lung = tested on: NCI-H460 lung
HOP-92 NSCLC = tested on: HOP-92 NSCLC
NCI-H522 lung = tested on: NCI-H522 lung
A549/ATCC NSCLC = tested on: A549/ATCC NSCLC
786-0 renal = tested on: 786-0 renal
COLO 205 colon = tested on: COLO 205 colon
DU-145 prostate = tested on: DU-145 prostate
MALME-3M melanoma = tested on: MALME-3M melanoma
MDA-MB-231 breast = tested on: MDA-MB-231 breast
RXF 393 renal = tested on: RXF 393 renal
SF-268 CNS = tested on: SF-268 CNS
SF-295 CNS = tested on: SF-295 CNS
UACC-257 melanoma = tested on: UACC-257 melanoma
K-562 leukemia = tested on: K-562 leukemia
SF-539 CNS = tested on: SF-539 CNS
M14 melanoma = tested on: M14 melanoma

SMILES	growth (NCI-H23 lung)	growth (NCI-H226 lung)	growth (NCI-H322M lung)	growth (HOP-62 NSCLC)	growth (NCI-H460 lung)	growth (HOP-92 NSCLC)	growth (NCI-H522 lung)	growth (A549/ATCC NSCLC)	growth (786-0 renal)	growth (COLO 205 colon)	growth (DU-145 prostate)	growth (MALME-3M melanoma)	growth (MDA-MB-231 breast)	growth (RXF 393 renal)	growth (SF-268 CNS)	growth (SF-295 CNS)	growth (UACC-257 melanoma)	growth (K-562 leukemia)	growth (SF-539 CNS)	growth (M14 melanoma)
CCCCCCCCc1cc[n+](CC(=O)c2ccc(Br)cc2)cc1	49.5%	53.6%	96.2%	8% (active)	-84.9% (active)	24.1%	-91.5% (active)	-84.1% (active)	16.6%	-89.6% (active)	37%	-25.4% (active)	13.8%	-24% (active)	52.5%	34%	-61.2% (active)	–	–	–
COc1cc(/C=C/C(=O)c2cccc(-n3cc(-c4ccccc4)[nH]c3=O)c2)cc(OC)c1OC	-27.4% (active)	24.9%	33%	7.01% (active)	-68.5% (active)	24.3%	-64.5% (active)	27.1%	-63.4% (active)	–	7.58% (active)	2.69% (active)	5.03% (active)	-69.7% (active)	17.7%	51%	-13.2% (active)	5.48% (active)	-88.8% (active)	–
Clc1cnc(Nc2ccc(OCCN3CCCC3)cc2)nc1NCc1ccco1	10.2%	-9.35% (active)	19.9%	11.7%	3.25% (active)	5.42% (active)	55.2%	11.3%	23.7%	–	17.5%	26.1%	-5.14% (active)	-37.7% (active)	21.1%	31.2%	49.1%	16.4%	-14.2% (active)	35.1%
NC(=O)c1c(NC(=O)c2ccccn2)sc2c1CCC(=O)C2	17.2%	70.7%	94.3%	81%	71.2%	15.9%	-13.5% (active)	60.6%	89.4%	–	91.5%	49.4%	7.89% (active)	21.5%	21%	66.3%	46.9%	10.1%	1.9% (active)	22.5%
O=C(CC12CC3CC(CC(C3)C1)C2)NCCOCCOCCNC(=O)c1cc2c(o1)C(=O)c1ccccc1C2=O	-52.9% (active)	-71.7% (active)	-90.2% (active)	-58.3% (active)	-72.6% (active)	-8.25% (active)	-49.5% (active)	-61.7% (active)	-29.1% (active)	–	-95.7% (active)	-97.1% (active)	-9.38% (active)	-92.3% (active)	-16.4% (active)	-94.2% (active)	-95.3% (active)	1.74% (active)	-96.1% (active)	-73.6% (active)
NS(=O)(=O)Oc1ccc(NC(=O)C23CC4CC(CC(C4)C2)C3)cc1Cl	101%	91.3%	104%	92.1%	103%	87.6%	75.8%	93.7%	98.2%	–	99.8%	97.6%	90.5%	111%	88.1%	101%	90.2%	94.6%	87.3%	97.3%
CCc1c(C(=O)N[C@@H]2c3cc(Cl)ccc3CC[C@@H]2O)[nH]c(C)c1C(C)=O	100%	76.5%	91.2%	72.1%	33.6%	84.1%	65.9%	62%	89.3%	–	94.5%	110%	84.2%	92.3%	73.2%	64.7%	80.2%	69.7%	67%	87.4%
Nc1ccn(C2OC(F)(CO)C(O)C2F)c(=O)n1 (configuration not stated)	10.3%	89.4%	71.1%	17.3%	12.7%	53.3%	32.8%	21.8%	10.9%	–	24.6%	57.4%	93.4%	82.4%	47.1%	55.2%	62.6%	69%	46.9%	1.59% (active)
OCCCCc1nccc2c1[nH]c1ccccc12	98.8%	90.7%	88.9%	95.3%	104%	104%	117%	72.6%	102%	–	114%	115%	94.8%	65.7%	105%	102%	113%	79.8%	90.8%	102%
CCCCOc1ccc(NC(=O)n2nc(N=NN(C)C)c3ccc(Cl)cc32)cc1	94.2%	96.3%	99.4%	88.3%	110%	93%	90.1%	111%	109%	–	106%	122%	104%	112%	102%	101%	125%	93.7%	104%	89.4%
COC(=O)c1ccc2oc(NC(=O)c3ccc(N4CCOCC4)c([N+](=O)[O-])c3)nc2c1	93%	90.5%	92.6%	82.3%	105%	84.9%	91%	98.7%	108%	–	102%	90.5%	100%	119%	97.4%	97.7%	97.9%	84.6%	89.6%	98.8%
Cl.[Pt].[c-]1ccccc1-c1ccccn1.c1ccc(P(c2ccccc2)C([PH+](c2ccccc2)c2ccccc2)[PH+](c2ccccc2)c2ccccc2)cc1	5.59% (active)	7.37% (active)	12.5%	25.1%	5.2% (active)	-17% (active)	9.94% (active)	14.6%	22.8%	–	24.1%	-9.83% (active)	-8.43% (active)	11.3%	27.6%	7.09% (active)	15.5%	11%	8.54% (active)	19.2%
CC(C)n1nc(C#Cc2cccc(NC(=O)c3cccc(C(F)(F)F)c3)c2)c2c(N)ncnc21	-3.4% (active)	-0.0561% (active)	-18.3% (active)	-37.9% (active)	5.91% (active)	-33.7% (active)	-18.6% (active)	-14.4% (active)	-20.9% (active)	–	-22.9% (active)	-39% (active)	-81.9% (active)	-76.8% (active)	3.1% (active)	-14.9% (active)	-18.2% (active)	-22.6% (active)	-73.9% (active)	-44% (active)
C[C@H]1[C@H]2C3=CC[C@@H]4[C@@]5(C)C/C(=C/c6ccncc6)C(=O)C(C)(C)[C@@H]5CC[C@@]4(C)[C@]3(C)CC[C@@]2(C(=O)N2CCN(C)CC2)CC[C@@H]1C	93.2%	85.5%	78.2%	74.7%	68.3%	42.8%	70%	63.9%	81.4%	–	89.3%	102%	81.4%	83.8%	82.4%	87.7%	83.6%	40.2%	83.2%	65.7%
C=C1C(=O)O[C@H]2[C@H]1CC/C(COC(=O)NCc1ccc(Cn3c(=O)sn(CCCCl)c3=O)cc1)=C\CC[C@@]1(C)O[C@@H]21	70.8%	58.7%	88.8%	87.2%	101%	-53.8% (active)	-89.7% (active)	90.5%	38.1%	–	8.01% (active)	-57.1% (active)	14.4%	-76.7% (active)	44.5%	101%	10.4%	0.0582% (active)	-7.17% (active)	5.43% (active)
